This is an account of results in the supplement of paper PMC10338343.

± gives the standard deviation.

This test deals with MILI (PIWIL2) piRISC loaded with L1MC piRNA (26 nt). The test is described as follows: pre-steady-state target cleavage rate (min^-1); guide: L1MC piRNA 5'p-UAACUAAAUACUAUGCAAGCUGUAGG; MIWI and MILI are mouse PIWI proteins and EfPiwi is from a freshwater sponge; tags in brackets are library labels; higher = faster piRNA-guided slicing of the target. The note with it: auxiliary factor: 500 nM mouse GTSF1. The method, boiled down:
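The pre-steady-state cleavage rate came from a burst-and-steady-state fit to pooled data from three Cleave-'n-Seq trials, in which uncleaved targets were sequenced and normalised to depth and to weakly complementary targets. Each reaction held 0.1 nM transcribed, DNA-blocked target RNA library and 1 nM active affinity-purified piRISC carrying one synthetic guide, with or without 500 nM GTSF1 partner protein, in HEPES–potassium acetate buffer at 33 °C for 0–8 or 0–960 min. k3 was capped at 0.0001 min^-1.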
For the sequence UCCUGGAUGUCCUUGCAUAGUAUUUACUUA, the “pre-steady-state target cleavage rate” value was determined as 0.0499 ± 0.013.
As for UCCUGGAUGUCGAAGCAUAGUAUUUAGUAA, the figure is 0.0199 ± 0.0047.
For UCCUGGAUGUCGAAGCAUAAUAUUUAGUUA the value was 0.0097 ± 0.0039; for UCCUGGAUCACCUUGCAUAGUUUUUAGUUA, 0.016 ± 0.0061; for UCCUGGAACAGCAUGCAUAGUAUUUACAAA, 0.182 ± 0.035.
As for UCCUGGAUGUGCUUCGAUAGUAUUUAGUUA, the figure is 0.0415 ± 0.0078; as for UCCUGGAUGAGCUUGCAUAGUAUUUAGGUA, 0.166 ± 0.04; as for UCCUGGAUCAGCUUGCAAUCUAUUUAGUAA, 0.0108 ± 0.0043.
On to UCCUGGAUGUCCUUGCAUACUAAUUAGUUA, for which the “pre-steady-state target cleavage rate” value turned out to be 0.00561 ± 0.0042.
With UCCUGGAACAGCAAGCAUAGUAUUUAGUAA, the “pre-steady-state target cleavage rate” value was 0.271 ± 0.025.
For UCCUGGAUGUCCUUGCAUUGUAUUUACUUA the value was 0.0534 ± 0.012; for UCCUGCUACAGCUUGCUAUGUAUUUAGUAA, 0.0455 ± 0.019.
For UCCUGGUAGAGCUUGCAUAGAAUUUAGUUA the value was 0.0311 ± 0.0054; for UCCUGGAUGUGCUUGCAUUCUAUUUAGUUA, 0.0101 ± 0.004; for UCCUGGAUGUCCUUGCCAUAGUAUUUAGUUA, 0.00783 ± 0.0048.
As to UCCUGGAUGUCGUUGCAUAGUAAUAAGUUA, the “pre-steady-state target cleavage rate” value was 0.0113 ± 0.004.
For UCCUGGAUCAGCUUGCAUAUAUUUAGUUA the value was 0.0263 ± 0.0067.
With UCCUGGUAGAGCUUGCAUAGUAUUUAGAUA, the “pre-steady-state target cleavage rate” value is 0.14 ± 0.025.
For UCCUGCUACAGCUUGCAUAGUUUUUACUUA the value was 0.0291 ± 0.0063; for UCCUGGAUGUCCAUGCAUAGUAUUUACUUA, 0.0292 ± 0.0095.
As for UCCUGGAACAGCUUGCAUAGUAAAUAGAAA, the figure is 0.0493 ± 0.016; as for UCCUGGAUGUCGUUGGAUAGUAUUUAGUUA, 0.0108 ± 0.0042.
Consider UCCUGGAUGUCCUUGCAUAGUAAUUACUUA, for which the “pre-steady-state target cleavage rate” value is 0.0143 ± 0.0067.
For UCCUGGAUGUCCUUGCAUAGUAAUUAGUAA the value was 0.0241 ± 0.0076.
